Data published in PubChem BioAssay AID1159580 (chemical genetic matrix, 2015).
Several values for one entry are separate records, joined by “and”; a condition that tells them apart may be missing. Equal values may be shown once. Out of some 5,500 compounds screened, about 2,000 (36%) were called active. Inconclusive results (about 18%) are left out. Cut-off read from the data, not from the text of the source: active = normalized growth mostly below about 0.91 (no sharp cut-off); inconclusive = no clear call, values can overlap the other calls; inactive = mostly above about 0.92. This is one part of the list.

Test: chemical genetic growth profiling, strain panel (AID 1159580);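 note: tested at 20 µM; growth read once vehicle control cultures reached saturation at 30 °C; 1 = growth at the plate median or of vehicle wells; lower values mean less growth of the strain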
Details: S. cerevisiae deletion strains, growth OD

CC[C@@]1(O)C[C@H](O)c2c(cc3c(c2O)C(=O)c2c(O)ccc(O)c2C3=O)[C@H]1C(=O)OC
normalized growth (locus YAL013W, strain DEP1, stronger effect = lower value): 0.495 (active)
normalized growth (locus YAL021C, strain ccr4, stronger effect = lower value): 0.768 (active)
normalized growth (locus YAL026C, strain drs2, stronger effect = lower value): 0.936 (inactive)
normalized growth (locus YAL030W, strain snc1, stronger effect = lower value): 0.908 (active)
normalized growth (locus YBL061C, strain skt5, stronger effect = lower value): 0.89 (active)
normalized growth (locus YBR009C, strain hhf1, stronger effect = lower value): 0.805 (active)
normalized growth (locus YBR021W, strain FUR4, stronger effect = lower value): 1.06 (inactive)
normalized growth (locus YBR023C, strain chs3, stronger effect = lower value): 0.924 (inactive)
normalized growth (locus YBR171W, strain sec66, stronger effect = lower value): 1.02 (inactive)
normalized growth (locus YBR229C, strain ROT2, stronger effect = lower value): 0.931 (inactive)
normalized growth (locus YBR231C, strain swc5, stronger effect = lower value): 0.751 (active)
normalized growth (locus YBR279W, strain paf1, stronger effect = lower value): 0.964 (inactive)
normalized growth (locus YCL011C, strain gbp2, stronger effect = lower value): 0.874 (active)
normalized growth (locus YCL016C, strain dcc1, stronger effect = lower value): 0.607 (active)
normalized growth (locus YCL029C, strain bik1, stronger effect = lower value): 0.873 (active)
normalized growth (locus YCL069W, strain vba3, stronger effect = lower value): 0.993 (inactive)
normalized growth (locus YCR088W, strain abp1, stronger effect = lower value): 0.963 (inactive)
normalized growth (locus YDL005C, strain med2, stronger effect = lower value): 1.01 (inactive)
normalized growth (locus YDL035C, strain GPR1, stronger effect = lower value): 0.779 (active)
normalized growth (locus YDL040C, strain nat1, stronger effect = lower value): 0.967 (inactive)
normalized growth (locus YDL074C, strain BRE1, stronger effect = lower value): 0.588 (active)
normalized growth (locus YDL101C, strain DUN1, stronger effect = lower value): 0.659 (active)
normalized growth (locus YDL134C, strain PPH21, stronger effect = lower value): 0.622 (active)
normalized growth (locus YDL185W, strain tfp1, stronger effect = lower value): 0.774 (active)
normalized growth (locus YDL192W, strain arf1, stronger effect = lower value): 0.735 (active)
normalized growth (locus YDR001C, strain nth1, stronger effect = lower value): 1 (inactive)
normalized growth (locus YDR069C, strain doa4, stronger effect = lower value): 0.896 (active)
normalized growth (locus YDR101C, strain arx1, stronger effect = lower value): 0.848 (active)
normalized growth (locus YDR137W, strain rgp1, stronger effect = lower value): 0.707 (active)
normalized growth (locus YDR150W, strain NUM1, stronger effect = lower value): 0.879 (active)
normalized growth (locus YDR159W, strain sac3, stronger effect = lower value): 0.873 (inactive)
normalized growth (locus YDR162C, strain NBP2, stronger effect = lower value): 0.414 (active)
normalized growth (locus YDR195W, strain ref2): 1.28 [resistant] (active)
normalized growth (locus YDR297W, strain sur2, stronger effect = lower value): 0.94 (inactive)
normalized growth (locus YDR318W, strain mcm21, stronger effect = lower value): 0.861 (active)
normalized growth (locus YDR334W, strain swr1, stronger effect = lower value): 1.01 (inactive)
normalized growth (locus YDR335W, strain msn5, stronger effect = lower value): 0.961 (inactive)
normalized growth (locus YDR388W, stronger effect = lower value): 0.811 (active)
normalized growth (locus YDR392W, strain spt3, stronger effect = lower value): 0.799 (inactive)
normalized growth (locus YDR502C, strain sam2, stronger effect = lower value): 0.7 (active)
normalized growth (locus YEL003W, strain gim4, stronger effect = lower value): 0.958 (inactive)
normalized growth (locus YEL037C, strain rad23, stronger effect = lower value): 0.997 (inactive)
normalized growth (locus YEL061C, strain CIN8 (second series), stronger effect = lower value): 1.01 (inactive)
normalized growth (locus YEL061C, strain CIN8, stronger effect = lower value): 0.7 (active)
normalized growth (locus YER015W, strain faa2, stronger effect = lower value): 0.894 (active)
normalized growth (locus YER016W, strain bim1, stronger effect = lower value): 0.909 (active)
normalized growth (locus YER110C, stronger effect = lower value): 0.98 (inactive)
normalized growth (locus YER111C, strain swi4, stronger effect = lower value): 1.03 (inactive)
normalized growth (locus YER155C, strain BEM2 (second series), stronger effect = lower value): 1.06 (inactive)
normalized growth (locus YER155C, strain BEM2, stronger effect = lower value): 0.638 (active)
normalized growth (locus YER167W, strain BCK2, stronger effect = lower value): 0.713 (active)
normalized growth (locus YFR010W, strain ubp6, stronger effect = lower value): 0.894 (active)
normalized growth (locus YGL078C, strain dbp3, stronger effect = lower value): 0.935 (inactive)
normalized growth (locus YGL086W, strain mad1, stronger effect = lower value): 0.718 (active)
normalized growth (locus YGL167C, strain pmr1, stronger effect = lower value): 0.976 (inactive)
normalized growth (locus YGL173C, strain kem1, stronger effect = lower value): 0.906 (inactive)
normalized growth (locus YGL227W, strain vid30, stronger effect = lower value): 1.01 (inactive)
normalized growth (locus YGL240W, strain doc1, stronger effect = lower value): 0.894 (inactive)
normalized growth (locus YGL248W, strain PDE1, stronger effect = lower value): 0.682 (active)
normalized growth (locus YGL253W, strain hxk2, stronger effect = lower value): 0.825 (active)
normalized growth (locus YGR135W, strain pre9, stronger effect = lower value): 0.818 (active)
normalized growth (locus YGR252W, strain gcn5, stronger effect = lower value): 0.832 (inactive)
normalized growth (locus YHR013C, strain ard1, stronger effect = lower value): 1 (inactive)
normalized growth (locus YHR027C, strain rpn1, stronger effect = lower value): 0.713 (active)
normalized growth (locus YHR030C, strain SLT2, stronger effect = lower value): 0.97 (inactive)
normalized growth (locus YHR079C, strain IRE1 (second series), stronger effect = lower value): 0.856 (active)
normalized growth (locus YHR079C, strain IRE1, stronger effect = lower value): 0.984 (inactive)
normalized growth (locus YHR094C, strain hxt1, stronger effect = lower value): 0.88 (active)
normalized growth (locus YHR129C, strain ARP1, stronger effect = lower value): 0.638 (active)
normalized growth (locus YHR142W, strain chs7, stronger effect = lower value): 0.883 (inactive)
normalized growth (locus YHR200W, strain rpn10, stronger effect = lower value): 0.771 (active)
normalized growth (locus YIL066C, strain RNR3, stronger effect = lower value): 0.421 (active)
normalized growth (locus YIL073C, strain SPO22, stronger effect = lower value): 0.593 (active)
normalized growth (locus YIL125W, strain kgd1, stronger effect = lower value): 0.861 (active)
normalized growth (locus YIR030C, strain dcg1, stronger effect = lower value): 0.908 (active)
normalized growth (locus YJL092W, strain hpr5, stronger effect = lower value): 0.734 (active)
normalized growth (locus YJL095W, strain BCK1 (second series), stronger effect = lower value): 0.912 (active)
normalized growth (locus YJL095W, strain BCK1, stronger effect = lower value): 0.21 (active) and 0.986 (inactive)
normalized growth (locus YJL115W, strain asf1, stronger effect = lower value): 0.394 (active)
normalized growth (locus YJL129C, strain trk1, stronger effect = lower value): 0.989 (inactive)
normalized growth (locus YJL134W, strain LCB3, stronger effect = lower value): 0.905 (active)
normalized growth (locus YJL154C, strain vps35, stronger effect = lower value): 0.996 (inactive)
normalized growth (locus YJL164C, strain tpk1, stronger effect = lower value): 0.887 (active)
normalized growth (locus YJL166W, strain qcr8, stronger effect = lower value): 0.838 (active)
normalized growth (locus YJL168C, strain set2, stronger effect = lower value): 0.942 (inactive)
normalized growth (locus YJL187C, strain SWE1 (second series), stronger effect = lower value): 0.344 (active)
normalized growth (locus YJR043C, strain POL32, stronger effect = lower value): 0.696 (active)
normalized growth (locus YJR066W, strain TOR1, stronger effect = lower value): 0.941 (inactive)
normalized growth (locus YKL009W, strain mrt4, stronger effect = lower value): 1.54 [resistant] (active)
normalized growth (locus YKL085W, strain MDH1 (second series), stronger effect = lower value): 0.818 (active)
normalized growth (locus YKL085W, strain MDH1, stronger effect = lower value): 0.818 (active)
normalized growth (locus YKL160W, strain elf1, stronger effect = lower value): 0.9 (active)
normalized growth (locus YKR001C, strain vps1, stronger effect = lower value): 0.354 (active)
normalized growth (locus YKR026C, strain gcn3, stronger effect = lower value): 0.994 (inactive)
normalized growth (locus YKR091W, strain srl3, stronger effect = lower value): 1 (inactive)
normalized growth (locus YLL001W, strain dnm1, stronger effect = lower value): 0.953 (inactive)
normalized growth (locus YLL026W, stronger effect = lower value): 0.956 (inactive)
normalized growth (locus YLL041C, strain sdh2, stronger effect = lower value): 0.982 (inactive)
normalized growth (locus YLR027C, strain aat2, stronger effect = lower value): 0.869 (active)
normalized growth (locus YLR039C, strain RIC1, stronger effect = lower value): 0.395 (active)
normalized growth (locus YLR058C, strain SHM2, stronger effect = lower value): 0.643 (active)
normalized growth (locus YLR102C, strain apc9, stronger effect = lower value): 0.984 (inactive)
normalized growth (locus YLR113W, strain HOG1, stronger effect = lower value): 0.971 (inactive)
normalized growth (locus YLR221C, strain rsa3, stronger effect = lower value): 0.901 (active)
normalized growth (locus YLR258W, strain gsy2, stronger effect = lower value): 0.9 (active)
normalized growth (locus YLR262C, strain YPT6 (second series), stronger effect = lower value): 0.795 (active)
normalized growth (locus YLR268W, strain sec22, stronger effect = lower value): 0.545 (active)
normalized growth (locus YLR320W, strain mms22, stronger effect = lower value): 0.216 (active)
normalized growth (locus YLR342W, strain FKS1 (second series), stronger effect = lower value): 0.857 (inactive)
normalized growth (locus YLR342W, strain FKS1, stronger effect = lower value): 0.958 (inactive)
normalized growth (locus YLR357W, strain rsc2, stronger effect = lower value): 1.01 (inactive)
normalized growth (locus YLR370C, strain arc18, stronger effect = lower value): 0.96 (inactive)
normalized growth (locus YLR371W, strain rom2, stronger effect = lower value): 0.991 (inactive)
normalized growth (locus YLR384C, strain iki3, stronger effect = lower value): 1.02 (inactive)
normalized growth (locus YLR418C, strain cdc73, stronger effect = lower value): 0.56 (active)
normalized growth (locus YML016C, strain PPZ1, stronger effect = lower value): 0.815 (active)
normalized growth (locus YML032C, strain rad52, stronger effect = lower value): 0.175 (active)
normalized growth (locus YML120C, strain ndi1, stronger effect = lower value): 0.962 (inactive)
normalized growth (locus YML124C, strain tub3, stronger effect = lower value): 0.808 (active)
normalized growth (locus YMR058W, strain fet3, stronger effect = lower value): 0.815 (active)
normalized growth (locus YMR078C, strain ctf18, stronger effect = lower value): 0.335 (active)
normalized growth (locus YMR125W, strain sto1, stronger effect = lower value): 1.08 (inactive)
normalized growth (locus YMR129W, stronger effect = lower value): 0.997 (inactive)
normalized growth (locus YMR205C, strain PFK2, stronger effect = lower value): 0.983 (inactive)
normalized growth (locus YMR223W, strain ubp8, stronger effect = lower value): 0.602 (active)
normalized growth (locus YMR231W, strain pep5, stronger effect = lower value): 1.01 (inactive)
normalized growth (locus YMR307W, strain GAS1, stronger effect = lower value): 0.641 (inactive)
normalized growth (locus YNL067W, strain RPL9B, stronger effect = lower value): 0.691 (active)
normalized growth (locus YNL071W, strain lat1, stronger effect = lower value): 0.932 (inactive)
normalized growth (locus YNL183C, strain NPR1, stronger effect = lower value): 0.929 (inactive)
normalized growth (locus YNL209W, strain ssb2, stronger effect = lower value): 0.895 (active)
normalized growth (locus YNL233W, strain BNI4, stronger effect = lower value): 0.511 (active)
normalized growth (locus YNL248C, strain rpa49, stronger effect = lower value): 0.706 (active)
normalized growth (locus YNL250W, strain rad50, stronger effect = lower value): 0.144 (active)
normalized growth (locus YNL271C, strain bni1, stronger effect = lower value): 0.885 (active)
normalized growth (locus YNL298W, strain CLA4, stronger effect = lower value): 0.891 (active)
normalized growth (locus YNL307C, strain MCK1, stronger effect = lower value): 0.785 (active)
normalized growth (locus YNL322C, strain KRE1 (second series), stronger effect = lower value): 0.919 (inactive)
normalized growth (locus YNL322C, strain KRE1, stronger effect = lower value): 0.751 (active)
normalized growth (locus YNR049C, strain mso1, stronger effect = lower value): 0.976 (inactive)
normalized growth (locus YNR052C, strain pop2, stronger effect = lower value): 0.666 (active)
normalized growth (locus YOL012C, strain htz1): 0.287 (inactive)
normalized growth (locus YOL147C, strain pex11, stronger effect = lower value): 0.802 (active)
normalized growth (locus YOR001W, strain rrp6, stronger effect = lower value): 0.943 (inactive)
normalized growth (locus YOR061W, strain CKA2, stronger effect = lower value): 0.793 (active)
normalized growth (locus YOR069W, strain VPS5, stronger effect = lower value): 0.577 (active)
normalized growth (locus YOR070C, strain gyp1, stronger effect = lower value): 0.877 (active)
normalized growth (locus YOR080W, strain dia2, stronger effect = lower value): 0.941 (inactive)
normalized growth (locus YOR083W, strain WHI5, stronger effect = lower value): 0.806 (active)
normalized growth (locus YOR106W, strain vam3, stronger effect = lower value): 0.593 (active)
normalized growth (locus YOR136W, strain idh2, stronger effect = lower value): 0.877 (active)
normalized growth (locus YOR144C, strain elg1, stronger effect = lower value): 0.812 (active)
normalized growth (locus YOR184W, strain ser1, stronger effect = lower value): 0.426 (active)
normalized growth (locus YOR231W, strain MKK1, stronger effect = lower value): 0.981 (inactive)
normalized growth (locus YOR265W, strain rbl2, stronger effect = lower value): 0.938 (inactive)
normalized growth (locus YOR270C, strain vph1, stronger effect = lower value): 0.409 (active)
normalized growth (locus YOR290C, strain snf2, stronger effect = lower value): 0.911 (inactive)
normalized growth (locus YOR316C, strain cot1, stronger effect = lower value): 1 (inactive)
normalized growth (locus YPL051W, strain arl3, stronger effect = lower value): 0.685 (active)
normalized growth (locus YPL055C, strain LGE1, stronger effect = lower value): 0.146 (active)
normalized growth (locus YPL078C, strain atp4, stronger effect = lower value): 0.961 (inactive)
normalized growth (locus YPL106C, strain sse1, stronger effect = lower value): 1.21 [resistant] (active)
normalized growth (locus YPL240C, strain hsp82, stronger effect = lower value): 0.979 (inactive)
normalized growth (locus YPL256C, strain CLN2, stronger effect = lower value): 0.995 (inactive)
normalized growth (locus YPR119W, strain clb2, stronger effect = lower value): 0.952 (inactive)
normalized growth (locus YPR141C, strain kar3, stronger effect = lower value): 0.912 (active)
normalized growth (locus YPR163C, strain tif3, stronger effect = lower value): 0.72 (active)
normalized growth (locus YPR167C, strain met16, stronger effect = lower value): 0.597 (active)
normalized growth (strain wtn01, stronger effect = lower value): 0.703 (active)
